Here are results for 56 compounds from PubChem BioAssay AID1259251 (The Scripps Research Institute Molecular Screening Center, 2017).

Out of some 30,000 compounds screened, about 580 (1.9%) were called active. Rule as the data show it: active = inhibition above about 43%; inactive = the rest. The list comes from a sample in which actives are over-represented; it also holds similar structures and randomly drawn compounds.

Chain of Serine/threonine-protein kinase ULK1 (Homo sapiens) (O75385 whole entry, looked up): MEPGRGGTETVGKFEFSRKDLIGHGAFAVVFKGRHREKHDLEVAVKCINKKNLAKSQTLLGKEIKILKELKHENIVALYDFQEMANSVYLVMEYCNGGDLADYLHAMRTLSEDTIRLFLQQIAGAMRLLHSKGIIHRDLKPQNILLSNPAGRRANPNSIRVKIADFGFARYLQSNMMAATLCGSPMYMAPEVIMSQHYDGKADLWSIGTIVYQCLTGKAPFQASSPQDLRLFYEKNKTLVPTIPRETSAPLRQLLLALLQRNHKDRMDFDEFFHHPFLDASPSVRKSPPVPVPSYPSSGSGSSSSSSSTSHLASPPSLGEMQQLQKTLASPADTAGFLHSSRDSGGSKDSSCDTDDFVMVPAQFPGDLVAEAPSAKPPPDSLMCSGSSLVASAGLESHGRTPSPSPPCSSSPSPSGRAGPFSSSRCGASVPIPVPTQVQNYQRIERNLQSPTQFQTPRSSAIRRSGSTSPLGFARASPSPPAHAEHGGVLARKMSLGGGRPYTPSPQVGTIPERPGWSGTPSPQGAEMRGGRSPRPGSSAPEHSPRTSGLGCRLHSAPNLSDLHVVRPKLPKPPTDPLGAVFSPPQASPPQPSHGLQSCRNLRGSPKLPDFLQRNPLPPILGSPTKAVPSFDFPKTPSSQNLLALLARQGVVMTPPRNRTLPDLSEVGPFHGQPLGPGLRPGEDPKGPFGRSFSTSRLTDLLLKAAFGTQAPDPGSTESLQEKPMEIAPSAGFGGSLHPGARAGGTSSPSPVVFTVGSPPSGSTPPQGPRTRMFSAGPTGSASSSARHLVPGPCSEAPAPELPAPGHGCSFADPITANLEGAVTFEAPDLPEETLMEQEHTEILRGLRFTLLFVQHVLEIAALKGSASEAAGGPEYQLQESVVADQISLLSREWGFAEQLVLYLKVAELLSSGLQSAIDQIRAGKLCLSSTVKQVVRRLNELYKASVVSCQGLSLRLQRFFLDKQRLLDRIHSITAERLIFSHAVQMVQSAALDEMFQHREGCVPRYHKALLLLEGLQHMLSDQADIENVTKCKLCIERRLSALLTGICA

This assay has as its target Serine/threonine-protein kinase ULK1 (Homo sapiens) (UniProt O75385). The assay is described as follows: ULK1 kinase inhibitors, primary screen, biochemical, AlphaScreen (AID 1259251).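 Also: 0% = median of compound wells and 100% = no enzyme.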 The settings on record: AlphaScreen Atg13 phosphorylation by ULK1, luminescence; at 5.96 µM; hits give high values.
As to `O=C1CCCN1CCn1cnc2c(Nc3ccc(N4CCOCC4)cc3)nc(NCc3ccc4c(c3)OCO4)nc21`, the inhibition was 11.6% (inactive).
Turning to `CNC(=O)c1ccccc1Nc1ccnc(Nc2ccc(N3CCOCC3)cc2)c1`, the inhibition is 6.96% (inactive).
For `COc1cccc(CN(CCN(C)C)C(=O)c2c3ccc(-c4cn[nH]c4)cc3nn2CC2CC2)c1`, the inhibition was -4.47% (inactive).
Regarding `CC(C)(C)c1nc(-c2cccc(NS(=O)(=O)c3c(F)cccc3F)c2F)c(-c2ccnc(N)n2)s1`, the inhibition is 66.2% (active).
`O=C(NCCc1ccc(O)cc1)c1csc(Nc2ccc(N3CCOCC3)cc2)n1`: the inhibition was 13.3% (inactive).
As for `O=C(NC1CCN(Cc2ccccc2)CC1)c1cc(Cl)nc2ccccc12`, the inhibition was 2.89% (inactive).
Next, `Cc1ccc(CNC(=O)c2cn(C)c3c(=O)n(-c4ccccc4)c(=O)[nH]c23)cc1`: 1.67% (inactive); `Fc1cc(-c2nc(Nc3ccc(CN4CCOCC4)cc3)ncc2F)cc(N2CCOCC2)c1`: 13.5% (inactive); `O=C(NCc1nc2ccccc2[nH]1)c1csc(Nc2cnccn2)n1`: 46.6% (active).
Next, `O=C(NCCOc1ccccc1)c1ccc2nc(N3CCN(Cc4ccc5c(c4)OCO5)CC3)sc2c1`: 1.44% (inactive).
Turning to `FC(F)(F)c1cccc(CNc2nc(Nc3ccc(N4CCOCC4)cc3)nc3c2ncn3-c2ccsc2)c1`, the inhibition is -6.13% (inactive).
With `CNC(=O)c1cc(F)ccc1Nc1cc(Nc2ccc3nc[nH]c3c2)ncc1C(F)(F)F`, the inhibition is 3.83% (inactive).
For the compound `CC(C)n1cnc2c(NCCO)nc(Nc3ccc(C(F)(F)F)cc3)nc21`, the inhibition is -7.45% (inactive).
On to `c1ccc(CN2CCC(Nc3nc(NCCN4CCOCC4)c4ncn(C5CCCCC5)c4n3)CC2)cc1`, for which the inhibition is 7.74% (inactive).
With `O=C1CCCN1CCCNc1nc(-c2ccccc2)nc2nc[nH]c12` the figure was 9.26% (inactive); with `CCCNC(=O)Cc1cn(-c2ccc(Nc3ccc(-n4ccnc4)cc3)nn2)c2ccccc12`, 0.04% (inactive).
With `Cn1nccc1-c1cc(F)cc(-c2ccnc(Nc3ccc(-n4cnc(N5CCOCC5)n4)cc3)n2)c1` the figure was 10.3% (inactive).
On to `CC(C)N(CCNC(=O)C1CCN(c2ccc(Nc3ccccc3)nn2)CC1)C(C)C`, for which the inhibition was 0.63% (inactive).
With `FC(F)(F)c1cnc(Nc2ccc(N3CCOCC3)cc2)cc1-n1ncc2ccccc21` the figure was 2.76% (inactive); with `CNC(=O)c1ccccc1Nc1cc(Nc2ccc(C(=O)N(C)C)cc2)ncc1C(F)(F)F`, 86.4% (active).
As for `Cc1nc(C)n(-c2ccc(Nc3cc(-n4ccnn4)ccn3)cc2)n1`, the inhibition is -1.71% (inactive).
With `Fc1cnc(Nc2ccc(Cn3ccnc3)cc2)nc1-c1cccc(N2CCOCC2)c1` the figure was 45.9% (active); with `Cc1ccc(-c2ncn(-c3ccc(Nc4ncc(F)c(-c5cccc(N6CCOCC6)c5)n4)cc3)n2)cn1`, -16.4% (inactive); with `Nc1nc(Nc2cnccn2)cc(NC2CCN(Cc3ccccc3)CC2)n1`, -0.08% (inactive).
Next, `O=C(NC1CCN(Cc2ccccc2)CC1)c1cccc(-c2cccs2)n1`: -5.23% (inactive); `c1ccc(CN2CCC(Nc3nc(NCCOc4ccccc4)c4[nH]cnc4n3)CC2)cc1`: -28% (inactive).
With `c1cc(Nc2nc(Nc3ccc(N4CCOCC4)cc3)c3ncn(-c4ccsc4)c3n2)ccn1` the figure was 19.3% (inactive); with `CC(=O)c1cccc(-c2nc3c(Nc4ccc(N5CCOCC5)cc4)ncnc3n2C(C)C)c1`, 67.5% (active).
For `CCCNc1nc(NCc2cccnc2)nc2c1ncn2Cc1ccc(C(F)(F)F)cc1`, the inhibition is -9.26% (inactive).
With `COc1ccc(C2=NC(C)(C)NC(c3ccccc3O)C2)cc1` (stereo unspecified) the figure was 22.6% (inactive).
Next, `CC(C)n1cnc2c(NC3CCN(Cc4ccccc4)CC3)nc(Nc3ccc(N4CCOCC4)cc3)nc21`: 11.3% (inactive); `CC(C)n1cnc2c(NCc3ccccc3)nc(NC3CCC(O)CC3)nc21` (stereo unspecified): 0.05% (inactive); `Cc1nn(C)c(C)c1-c1cccc(C(=O)NCCN(C(C)C)C(C)C)n1`: -2.03% (inactive).
Next, `Cc1ccc(C)c(NS(=O)(=O)c2ccc3c(c2)OCCCO3)c1`: 0.58% (inactive); `O=C(Nc1ccccc1)c1ccc2nc(NCCN3CCOCC3)sc2c1`: 2.47% (inactive); `O=C(Nc1ccc(N2CCOCC2)cc1)c1csc(Nc2ccc(-n3ccnc3)cc2)n1`: 47.9% (active).
Consider `CN1CCc2nc(NC(=O)c3ccc(Cl)cc3Cl)sc2C1`, for which the inhibition was -7.21% (inactive).
For the compound `CC(=O)c1cccc(-c2nccc(Nc3ccccc3)n2)c1`, the inhibition was -2.99% (inactive).
With `COC(=O)c1ccc(Cn2c(-c3nnc(CC(C)C)o3)cc3ccccc32)o1` the figure was -10% (inactive); with `CNC(=O)c1ccccc1Nc1cc(NC(=O)C(F)(F)c2ccccc2)ncc1C(F)(F)F`, 61.2% (active); with `COC(c1ccccc1)(c1ccccc1)C(Oc1nc(C)cc(C)n1)C(=O)O` (stereo unspecified), 5.25% (inactive).
With `CNC(=O)c1ccccc1Nc1cc(Nc2ccc(N3CCOCC3)cc2OC)ncc1F` the figure was 16.4% (inactive); with `COc1cccc(C(=O)Nc2nc3ccc(-c4ccncc4)cc3s2)c1`, 14.9% (inactive); with `O=C(NCc1nc2ccccc2[nH]1)c1cccc(-c2cccs2)c1`, 1.37% (inactive).
With `C/C(CC(=O)NC1CCCC1)=N\NC(=O)COc1cccc(C)c1` the figure was -34.7% (inactive).
With `CC(C)NC(=O)c1cccc(NC(=O)Nc2ccc(-c3ccnc(N)n3)cc2)c1`, the inhibition was 1.02% (inactive).
On to `COc1cc(Nc2cc(N3CCN(Cc4ccc5c(c4)OCO5)CC3)ncn2)cc(OC)c1OC`, for which the inhibition is -5.38% (inactive).
Turning to `c1ccc(N2CCN(c3nc(NCCN4CCOCC4)c4ncn(C5CCCCC5)c4n3)CC2)nc1`, the inhibition was -0.56% (inactive).
Next, `c1cnc2ccc(Nc3nc4ncnc(NCc5nc6ccccc6[nH]5)c4[nH]3)cc2c1`: 15.5% (inactive); `c1ccc(CN2CCC(Nc3nc(Nc4ccc(N5CCOCC5)cc4)c4ncn(C5CCCCC5)c4n3)CC2)cc1`: 50.8% (active); `Cc1cnc(-c2ccc(N3CCOCC3)nc2)nc1NCCN1CCOCC1`: 2.67% (inactive).
Next, `O=C(NCc1nc2ccccc2[nH]1)c1cccc(Nc2ncccn2)n1`: 10.3% (inactive).
Next, `CC(NC(=O)C(C(=O)c1ccccc1)n1ccccc1=O)c1ccccc1` (stereo unspecified): 1.21% (inactive); `Cn1nccc1Nc1cc(Nc2ccc(N3CCOCC3)cc2)ncn1`: 17.2% (inactive); `CC(C)n1cnc2c(Nc3ccc(N4CCOCC4)cc3)nc(Nc3ccncc3)nc21`: 55.3% (active).
For `CC(=O)Nc1ccc(Nc2ncnc3nc(N4CCOCC4)[nH]c23)cc1`, the inhibition is -7.72% (inactive).
